The text below walks through data of PubChem BioAssay AID493170 (National Center for Advancing Translational Sciences (NCATS), 2011).

Results filed as inconclusive are left out. Values without a mark were called inactive. Active and inactive are the calls of the source. Calls come from the whole dose curve; as a rule, active = well fitted inhibition curve with a large enough effect; inconclusive = small, poorly fitted or top-dose-only effect, or effect the other way; inactive = flat fitted curve, though single readings scatter.
% is set by controls: 0 for no effect and ±100 for the full control effect; potency is the fitted concentration of half-maximal effect.

The target in this experiment is Ubiquitin carboxyl-terminal hydrolase 2 (Homo sapiens) (UniProt O75604). Kind of experiment: Ub-rhodamine 110 based assay for inhibitors Ubiquitin-specific Protease USP2a. Note: nearly all actives have a fitted effect of over 50% in size. The conditions noted are these: USP2a Ub-rhodamine110 cleavage, fluorescence; series mostly up to 38.3 µM; activity change, negative = inhibition: at the top concentration. Put shortly: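 Kinetic fluorescence (485/531 nm) read each minute over 7 min after adding Ub-Rhod110 (150 nM final) to USP2a (5 nM final). The enzyme had 30 min RT exposure to compounds beforehand in Tris pH 8.0 buffer with CaCl2, CHAPS and beta-ME.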
Chain of Ubiquitin carboxyl-terminal hydrolase 2 (Homo sapiens) (O75604 whole entry, looked up): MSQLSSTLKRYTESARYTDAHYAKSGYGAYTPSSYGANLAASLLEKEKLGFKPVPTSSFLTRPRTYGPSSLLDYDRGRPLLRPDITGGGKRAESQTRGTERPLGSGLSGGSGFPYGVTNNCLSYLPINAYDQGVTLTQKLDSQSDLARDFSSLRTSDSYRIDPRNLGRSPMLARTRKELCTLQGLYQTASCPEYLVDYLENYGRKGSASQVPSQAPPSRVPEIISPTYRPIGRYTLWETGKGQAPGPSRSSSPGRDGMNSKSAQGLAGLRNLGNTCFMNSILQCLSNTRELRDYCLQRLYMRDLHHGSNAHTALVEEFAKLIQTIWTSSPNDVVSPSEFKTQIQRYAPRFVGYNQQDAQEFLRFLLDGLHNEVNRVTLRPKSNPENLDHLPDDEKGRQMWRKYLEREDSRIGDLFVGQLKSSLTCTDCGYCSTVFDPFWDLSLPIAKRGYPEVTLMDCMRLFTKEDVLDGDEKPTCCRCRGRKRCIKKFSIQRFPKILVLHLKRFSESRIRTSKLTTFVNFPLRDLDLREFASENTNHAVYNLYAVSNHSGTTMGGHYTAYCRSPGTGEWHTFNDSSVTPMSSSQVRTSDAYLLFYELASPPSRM
`Cc1ccc(C2=[N+]([O-])C(C)N(O)C2(C)C)o1` (centres undefined): the “activity change, negative = inhibition” value was -1.97%.

With `COc1ccc(-c2csc(N3CCN(C(=O)c4ccco4)CC3)n2)cc1`, the “activity change, negative = inhibition” value was -9.11%.

As to `CC(=O)Nc1ccc(Nc2cc(C)nc(Nc3ccc(NC(C)=O)cc3)n2)cc1`, the “activity change, negative = inhibition” value was -6.62%.

In the case of `COc1ccc(NC(=O)CN(Cc2ccccc2)S(C)(=O)=O)cc1`, the “activity change, negative = inhibition” value was -5.7%.

In the case of `O=C(CSc1nc(N2CCCCC2)nc(N2CCCCC2)n1)N1CCN(c2ccccc2)CC1`, the “activity change, negative = inhibition” value was -4.93%.

As to `O=C(Nc1ccccc1)Nc1snnc1C(=O)Nc1cccc(O)c1`, the Potency was 10 µM (active).

As for `Cc1cc(=O)oc(C)c1C(=O)NCCc1ccccc1`, the “activity change, negative = inhibition” value was -10.5%.

As for `C=C1c2cccc(O)c2C(=O)C2C(=O)[C@]3(O)C(=O)C(C(N)=O)C(=O)[C@@H](N(C)C)[C@@H]3[C@@H](O)[C@H]12` (some centres undefined), the Potency was 8.91 µM (active).

For the compound `O=C(Nc1ccc(Oc2ccc(Cl)cc2)cc1)c1ncn[nH]1`, the “activity change, negative = inhibition” value is 0.92%.

For the compound `O=C(CSc1ccc2nnc(-c3cccc(F)c3)n2n1)N1CCCc2ccccc21`, the “activity change, negative = inhibition” value was -0.537%.

In the case of `CN1CCN(S(=O)(=O)c2ccc(N3CCN(S(=O)(=O)/C=C/c4ccccc4)CC3)nc2)CC1`, the “activity change, negative = inhibition” value is 1.29%.

Take `CC(C)CC(=O)Nc1cccc(-c2nc3ccccc3o2)c1`: the “activity change, negative = inhibition” value was 4.76%.

For `O=C1c2ccccc2CCC12N=NCC2c1ccc(Br)cc1` (centres undefined), the “activity change, negative = inhibition” value was -8.46%.

On to `CN(C)S(=O)(=O)c1ccc(C(=O)NCCN=C2NS(=O)(=O)c3ccccc32)cc1`, for which the “activity change, negative = inhibition” value is -8.45%.

Regarding `COc1ccc(O)c(-c2cc(-c3ccc(F)cc3)n[nH]2)c1`, the “activity change, negative = inhibition” value was -16.2%.

As for `Cc1cccc(NCc2nc(-c3ccccc3)no2)c1`, the “activity change, negative = inhibition” value is 0.203%.

Consider `O=C(COC(=O)c1c2c(nc3ccccc13)/C(=C/c1ccco1)CC2)NC1CCCC1`, for which the Potency is 3.55 µM (active).

On to `O=C(c1ccccc1)N1CCN(C(=O)N2CCCCC2)CC1`, for which the “activity change, negative = inhibition” value is 0.808%.

As to `CCOc1ccc2[nH]c(=O)c(CN(CCc3ccccc3)C(=O)c3cnccn3)cc2c1`, the “activity change, negative = inhibition” value is -0.958%.

With `COc1ccc(OCC(=O)Nc2ccccc2OC)cc1`, the “activity change, negative = inhibition” value was 4.57%.

On to `CC(C)(C)CC(C)(C)c1ccc(OCCOCC[N+](C)(C)Cc2ccccc2)cc1`, for which the “activity change, negative = inhibition” value is 2.74%.

Consider `Cc1ccc(C2(C)NC(=O)N(CC(=O)c3ccc(Cl)s3)C2=O)cc1` (centres undefined), for which the Potency is 11.2 µM (active).

For the compound `C#CCOCCOCCOCCNc1nc(N2CCN(C(=O)CCCCCCCCCCNC(=O)[C@H](CCCCN)n3cc(CCO)nn3)CC2)nc(N2CCN(C(=O)CCCCCCCCCCNC(=O)[C@H](CCCCN)n3cc(C[C@@H](C)CC)nn3)CC2)n1`, the “activity change, negative = inhibition” value was -28.8%.

Take `Cc1ccccc1C(=O)Nc1ccc2nc3n(c(=O)c2c1)CCC3`: the “activity change, negative = inhibition” value was -6.38%.

Regarding `Nc1nc(NCCO)nc(NCC2CCCO2)c1[N+](=O)[O-]` (centres undefined), the “activity change, negative = inhibition” value was -7.49%.

`CC1=NN(C(=O)c2csc(C)c2C)C(O)(C(F)(F)F)C1` (centres undefined): the “activity change, negative = inhibition” value is -1.72%.

Consider `c1ccc(-c2nc3nc4ccccc4nc3n2Cc2ccco2)cc1`, for which the “activity change, negative = inhibition” value was -15.9%.

Take `Cc1ccc(C(=O)NCc2ccc3c(c2)OCO3)cc1N1CCCC1=O`: the “activity change, negative = inhibition” value was -7.01%.

Consider `Cc1ccc(S(=O)(=O)N2[C@@H](c3ccccc3F)C(C(=O)O)=CC[C@H]2c2ccc(Cl)c(Cl)c2)cc1`, for which the Potency was 11.2 µM (active).

On to `CCOC(=O)N1CCN(C(=O)CN(c2cccc(C)c2)S(=O)(=O)c2ccccc2)CC1`, for which the “activity change, negative = inhibition” value was 2.09%.

Consider `CCNC1=C(Cl)C(=O)c2ccccc2C1=O`, for which the “activity change, negative = inhibition” value was -12.4%.

As for `O=C(/C=C/c1ccc(O)c(O)c1)c1ccc(S(=O)(=O)N2CCCCCC2)cc1`, the Potency was 3.98 µM (active).

Consider `CC1CC(C)CN(C(=O)CSc2nnc(-c3ccc(Cl)cc3)o2)C1` (centres undefined), for which the “activity change, negative = inhibition” value is 1.57%.

Turning to `Cc1cc(Cl)ccc1NC(=S)NCCCN1CCCC1=O`, the “activity change, negative = inhibition” value was 3.42%.

For the compound `O=C(CN1C(=O)/C(=C2\SC(=S)N(CCS(=O)(=O)O)C2=O)c2ccccc21)Nc1cccc(Br)c1`, the Potency was 5.62 µM (active).

Take `COC(=O)C1CCN(C(=O)c2cc(-c3ccco3)nc3ccccc23)CC1`: the Potency is 3.55 µM (active).

As for `CC(C)n1c(/C=C/[C@H](O)C[C@H](O)CC(=O)O)c(-c2ccc(F)cc2)c2ccccc21`, the “activity change, negative = inhibition” value was -10.4%.

`Cn1c(=O)[nH]c(=O)c2c1nc(NCc1ccccc1)n2CCCc1ccccc1`: the “activity change, negative = inhibition” value is -4.18%.

`CC1(C)Cc2c(C#N)c(N3CCN(C(=O)c4ccco4)CC3)nc(-c3ccco3)c2CS1`: the Potency is 8.91 µM (active).
